Mtb hypoxia inh = inhibitors of hypoxia-regulated fluorescent reporter in Mycobacterium tuberculosis; M. tuberculosis hypoxia-regulated fluorescent reporter, fluorescence; fluorescence inhibition, % (no concentration beside the values); hit rate 0.1% among 300,000; in the data active = fluorescence inhibition mostly above about 23%, no sharp cut-off; inactive = mostly below about 17%
CCHFV vOTU inh = blocks the CCHF virus ovarian tumor domain protease; inhibition, % at 11.5 µM; hit rate 0.55% among 370,000; AID 651958; CCHFV vOTU protease, Pep-AMC fluorescence; in the data active = inhibition above about 30%; note: 0% = vehicle wells with enzyme and 100% = no enzyme wells
SSB-PriA inh = K. pneumoniae PriA-SSBct interaction inhibition; AlphaScreen SSBct-PriA binding, biotinylated peptide; inhibition, % at 33 µM; hit rate 0.6% among 430,000; in the data active = inhibition mostly above about 37%, no sharp cut-off; inactive = mostly below about 20%;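 note: plate controls were negative control peptide for no effect and reference peptide for full effect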
ugtP null kill = compounds lethal to S. aureus RN4220 ugtP deletion mutant; OD600 growth, 16 h; growth inhibition, % (no concentration beside the values); hit rate 0.54% among 330,000; AID 1259309; in the data active = growth inhibition above about 68%;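 note: plate controls were untreated wells for no effect and antibiotic for full effect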
Sa RN4220 lethal = S. aureus RN4220 growth inhibition | inhibition, % (no concentration beside the values) | hit rate 0.33% among 330,000 | AID 1259311 | OD600, 16 h; in the data active = inhibition above about 85%;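 note: plate controls were untreated cells for no effect and reference antibiotic for full effect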
Numbers without * were called inactive; / = no result shown; ! = not active in a repeat. A selection: hits, their analogues and other compounds. The true share with any hit is near 1.4%.

SMILES | Mtb hypoxia inh | CCHFV vOTU inh | SSB-PriA inh | ugtP null kill | Sa RN4220 lethal
CCOC(=O)C1Nc2ccccc2C2C(O)C(O)CC12 (centres undefined) | 8 | 61* | 29 | -6 | 9
Nc1ccc2c3c(cccc13)-c1ccccc1-2 | -6 | 8 | -86 | 85* | 71
COc1ccc(-c2nc3ccccn3c2NCc2ccc3c(c2)OCO3)cc1 | 10 | -23 | 37 | 2 | 5
CN(C)P(=O)(NC(=O)C(Cl)(Cl)Cl)N(C)C | / | / | -10 | / | /
CO[C@@]1(NC(=O)C2SC(=C(C(N)=O)C(=O)O)S2)C(=O)N2C(C(=O)O)=C(CSc3nnnn3C)CSC21 (some centres undefined) | 4 | / | / | 100* | 100*
O=C(CSc1cn(CCNC(=O)c2cccc(C(F)(F)F)c2)c2ccccc12)Nc1ccc(OC(F)(F)F)cc1 | / | / | -5 | / | /
N#Cc1nc(Cc2cccc3ccccc23)oc1NCc1ccc(F)cc1 | 7 | 2 | 45* | 18 | -15
COCCN1CCCc2ccc(NS(=O)(=O)Cc3cccc(C)c3)cc21 | / | / | 40* | / | /
S=C(Nc1ccc(Cl)cc1)c1nc2ccccc2s1 | / | 6 | 14 | -5 | -7
CC(C)C(NC(=O)c1c(F)cccc1F)C(=O)N1CCN(c2ncccn2)CC1 (centres undefined) | 6 | 9 | -3 | 4 | 4
CC(=CC(=O)c1ccccc1)Nc1ccc2c(c1)OCO2 | 5 | / | 41* | -6 | 10
CCOc1ccc(CNC(=O)CCn2cnc3c([nH]c4ccc(F)cc43)c2=O)cc1OCC | / | / | -1 | / | /
Cc1ccc(-n2nc(C(=O)N3CCOCC3)cc2-c2ccc(Cl)cc2)cc1 | / | 3 | 8 | 92* | -3
O=[N+]([O-])c1cc([N+](=O)[O-])c2ncccc2c1 | / | / | 63* | / | /
FC(F)(F)c1cnc(C(c2ccccc2)c2ncn[nH]2)c(Cl)c1 (centres undefined) | 10 | -11 | -5 | 13 | 6
Cc1ccc(S(=O)(=O)N(C)N=O)cc1 | 0 | 1 | -6 | 99* | 99*
CCCN1CCCc2cc(CCNC(=O)C(=O)NCCc3ccccc3)ccc21 | / | / | 44 | / | /
CC(SCc1ccccc1)C(=O)Nc1ccc(F)cc1 (centres undefined) | 10 | 5 | -10 | 4 | 8
COC(=O)c1cc(NC(=S)Nc2cc(Cl)cc(Cl)c2)cc(C(=O)OC)c1 | -12 | 1 | -20 | 99* | 99*
O=C(Nc1nc(-c2ccc([N+](=O)[O-])cc2)cs1)c1ccno1 | / | / | 0 | / | /
CCOc1ccc(NC(=O)CSc2nnc(-c3ccccn3)n2N)cc1 | 10 | -1 | 64*! | 7 | 5
COc1cc(NC(=O)c2cc3ccccc3cc2O)c(OC)cc1Cl | 9 | 1 | -9 | 4 | -2
CC1CCC(C(C)C)C(OC(=O)C[n+]2cc(-c3ccc(Cl)cc3)n3c2CCC3)C1 (centres undefined) | / | 4 | -2 | 101* | 101*
O=C(O)Cn1ccc(=O)c2cc(Cl)ccc21 | / | / | -14 | / | /
O=S(=O)(NCCn1ccnc1-c1ncccn1)c1ccc(Cl)s1 | / | / | 44* | / | /
SMILES | Mtb hypoxia inh | CCHFV vOTU inh | SSB-PriA inh | ugtP null kill | Sa RN4220 lethal
Cc1ccc([C@H]2C(C(=O)O)=CC[C@@H](c3cccc(Cl)c3)N2S(=O)(=O)c2ccc(C)cc2)cc1 | -2 | 7 | -5 | 13 | 18
CC(=NNC(=O)c1ccc(Cl)c(Cl)c1)c1ccccn1 | 18 | / | -6 | 17 | 52
O=c1c2ncccc2n(Cc2ccc(Cl)cc2Cl)c(=O)n1Cc1cccs1 | / | / | -1 | / | /
O=C(NCc1cccnc1-c1cccs1)c1cccc(OC(F)(F)F)c1 | / | / | -10 | / | /
Cc1nc2cc(NC(=O)c3c[nH]c(=O)n(Cc4ccccc4F)c3=O)ccc2s1 | / | / | -8 | / | /
O=C(NCc1ccccn1)C1CCC(=O)N1C1CCCCC1 (centres undefined) | 4 | -4 | 104* | 0 | 2
CN1/C(=C\C=N\NC(=O)c2ccc(O)cc2)C(C)(C)c2ccccc21 | / | 10 | / | / | /
COc1cccc2sc3cc(C#Cc4ccccn4)ccc3c(=O)c12 | 6 | -6 | 46* | 7 | 7
COc1ccc(C=NNc2ccc(C(=O)O)cc2)cc1OC | 16 | / | / | -2 | -1
O=C(Nc1ccc(Nc2ccc(-n3cccn3)nn2)cc1)c1cc2ccccc2oc1=O | / | / | 56* | / | /
CCOC(=O)c1c(C)[nH]c(N=Nc2ccccc2C)c1C | 6 | 8 | 62*! | 85 | 28
CC(C)(C)CN1CCNCC1Cc1ccc(O)cc1 (centres undefined) | 8 | / | / | 0 | 1
NC(=O)C[C@H](NC(=O)c1ccc(Cl)cc1)C(=O)OCc1ccccc1 | 28* | 18 | 2 | 3 | 3
Cc1ccccc1Nc1ccc([N+](=O)[O-])c2nonc12 | / | / | 76 | / | /
CO[C@@]1(NC(=O)C2SC(=C(C(N)=O)C(=O)O)S2)C(=O)N2C(C(=O)O)=C(CSc3nnnn3C)CS[C@@H]21 (some centres undefined) | / | -3 | -5 | / | /
Cc1ccc(C(=O)Nc2nc(-c3ccccn3)cs2)s1 | 13 | 29 | 47* | 2 | 19
Cc1ccc(Oc2cc([N+](=O)[O-])cc3c2C(=O)Nc2ccccc2O3)cc1 | 9 | 8 | 14 | 91* | 97*
COc1ccc(-c2ccc(/C=C3/C(=N)N4C(C)=CSC4=NC3=O)o2)c([N+](=O)[O-])c1 | 4 | -7 | 9 | 98* | 6
CC(C)CC(=O)NC(=S)Nc1ccc(NC(=O)c2ccco2)cc1 | / | -9 | -2 | 89* | 4
CCC(=O)NC(=S)Nc1ccc(NC(=O)COc2ccc(Cl)c(C)c2)cc1 | 19 | 14 | -1 | -10 | 4
CC(=O)OCC1=C(C(=O)OC(C)(C)C)N2C(=O)[C@@H](NC(=O)Cc3ccccc3)[C@H]2SC1 | -1 | 11 | -7 | 94* | 96*
Cn1cc(C=NO)nc2c(=O)n(-c3ccccc3)c(=O)nc1-2 | 38* | / | -11 | -2 | 7
Cn1cccc1C=NNC(=O)c1cc2ccccc2cc1O | 9 | / | 43* | 8 | 3
CCc1ccc(NC(=O)c2cnn3ccccc23)cc1 | 13 | 9 | -13 | 10 | 3
CC(C)=C1SC(=O)NC1=O | / | / | -18 | / | /
SMILES | Mtb hypoxia inh | CCHFV vOTU inh | SSB-PriA inh | ugtP null kill | Sa RN4220 lethal
CCOC(=O)c1c(N)sc(C(O)(C(F)(F)F)C(F)(F)F)c1-c1ccc(Cl)cc1 | 0 | 19 | 4 | 100* | 100*
O=c1c2sccc2nc(SCc2nc(-c3ccccc3Br)no2)n1C1CC1 | / | / | -6 | / | /
CC1(C(=O)NN=Cc2c(F)c(F)c(F)c(F)c2F)CC1(Cl)Cl (centres undefined) | 10 | / | -8 | -7 | 5
O=C(CCl)N1c2ccccc2OCC1c1ccccc1 (centres undefined) | / | 12 | -7 | 95* | 40
Cc1cccc(C)c1NC(=O)c1csc2nc(-c3ccc(F)cc3)cn12 | / | / | 11 | / | /
CC(=O)CC1c2cc(C(F)(F)F)ccc2S(=O)(=O)N1c1ccc(N(C)C)cc1 (centres undefined) | 16 | / | / | 8 | 4
O=C(Nc1nc(-c2ccccn2)cs1)c1n[nH]c2c1CCCCC2 | / | / | 62* | / | /
CCN1CC2C3C(=O)N(Cc4ccccc4)C(=O)C3[C@](Cc3ccccc3)(C1=O)N2C(=O)c1ccc(Cl)cc1 (some centres undefined) | 0 | / | / | 1 | 3
CCCCOc1ccc2c(c1)C(=O)c1cc(O)ccc1-2 | 2 | 14 | 24 | 92* | 20
O=C(NCC(c1ccsc1)N1CCc2ccccc2C1)c1ccc(F)cc1 (centres undefined) | / | / | 1 | / | /
Cc1c(CCOC(=O)CC23CC4CC(CC(C4)C2)C3)sc[n+]1CC(=O)c1ccccc1 | 7 | 15 | -33 | 16 | -2
Cc1cc(N2CCN(C)CC2)ncn1 | / | / | 1 | / | /
Cc1c(Cl)cnn1CC(=O)NC1C(=O)N2C(C(=O)O)=C(CSc3nnnn3C)CSC12 (centres undefined) | / | 9 | -3 | 100* | 100*
Brc1ccc(Cn2c(-c3ccc(Br)o3)nc3ccccc32)o1 | 18 | 3 | 57*! | -7 | -1

Bioassay records (PubChem)
